According to PubChem BioAssay (NCI):
Values joined by “and” are separate entries in the source; they are usually repeats but may differ in a detail not shown here. Equal values may be shown once. About 83,000 compounds went through this panel and 20% of them were active in at least one assay; those are over-represented in the sample as a whole.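 Values shown are percent growth following 48 h exposure of cells in 96-well plates to a single concentration of compound; below 10 was considered active.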 Active and inactive are the calls of the source.

Experiments:
Assay in all cases: NCI-60 one-dose screen, 48 h (100 = growth as untreated, 0 = no growth, -100 = all killed)
Conditions in all cases: 10 µM unless noted
HCT-15 colon = test system: HCT-15 colon
HT29 colon = test system: HT29 colon
SNB-75 CNS = test system: SNB-75 CNS
SNB-19 CNS = test system: SNB-19 CNS
U251 CNS = test system: U251 CNS
PC-3 prostate = test system: PC-3 prostate
SK-MEL-5 melanoma = test system: SK-MEL-5 melanoma
UACC-62 melanoma = test system: UACC-62 melanoma
LOX IMVI melanoma = test system: LOX IMVI melanoma
SK-MEL-28 melanoma = test system: SK-MEL-28 melanoma
EKVX NSCLC = test system: EKVX NSCLC
SN12C renal = test system: SN12C renal
UO-31 renal = test system: UO-31 renal
TK-10 renal = test system: TK-10 renal
ACHN renal = test system: ACHN renal
CAKI-1 renal = test system: CAKI-1 renal
A498 renal = test system: A498 renal
CCRF-CEM leukemia = test system: CCRF-CEM leukemia
MOLT-4 leukemia = test system: MOLT-4 leukemia
SK-MEL-2 melanoma = test system: SK-MEL-2 melanoma

Measured: growth

NC(=O)C1CC2C=CC1C2 (stereo unspecified)
inactive: HCT-15 colon 107% and 106% | HT29 colon 107% and 114% | SNB-75 CNS 87% and 93.8% | SNB-19 CNS 92.1% | U251 CNS 98.7% and 99.8% | PC-3 prostate 100% and 98.4% | SK-MEL-5 melanoma 99.9% and 109% | UACC-62 melanoma 102% and 94.3% | LOX IMVI melanoma 90.1% and 94.2% | SK-MEL-28 melanoma 104% and 101% | EKVX NSCLC 102% and 94.7% | SN12C renal 103% and 99.6% | UO-31 renal 100% and 86.8% | TK-10 renal 120% and 117% | ACHN renal 101% and 95.3% | CAKI-1 renal 76.1% and 69.2% | A498 renal 112% and 89.4% | CCRF-CEM leukemia 118% and 96.2%

CN1CCN(c2ccc3nc(-c4c(N)c5c(F)cccc5[nH]c4=O)[nH]c3c2)CC1
-82.3% (active) and 54.7% (inactive): EKVX NSCLC
active: SK-MEL-28 melanoma -5.34% | MOLT-4 leukemia -8.41% and 1.37%
1.59% (active) and 10.3% (inactive): HT29 colon
6.23% (active) and 10.7% (inactive): CCRF-CEM leukemia
7.59% (active) and 16% (inactive): UO-31 renal
inactive: HCT-15 colon 30.7% and 18.7% | SNB-75 CNS 35.3% and 28.4% | SNB-19 CNS 53.9% and 61.5% | U251 CNS 34.9% and 33.5% | PC-3 prostate 27.2% and 38.4% | SK-MEL-5 melanoma 11.2% and 36.3% | UACC-62 melanoma 46.5% and 41% | SN12C renal 26.3% and 27.6% | TK-10 renal 35.1% and 45.8% | ACHN renal 17.8% and 18% | CAKI-1 renal 14% and 20.4% | A498 renal 29% and 14.6%
-66.4% (active) and 16.4% (inactive): LOX IMVI melanoma

COc1ccc(NC(=S)Nc2ccccn2)cc1
inactive: HCT-15 colon 98.6% | HT29 colon 107% | SNB-75 CNS 152% | SNB-19 CNS 98.9% | U251 CNS 93.6% | PC-3 prostate 97.2% | SK-MEL-5 melanoma 98.9% | UACC-62 melanoma 103% | LOX IMVI melanoma 89.8% | SK-MEL-28 melanoma 110% | EKVX NSCLC 96.5% | SN12C renal 100% | UO-31 renal 93.7% | TK-10 renal 102% | ACHN renal 97.7% | CAKI-1 renal 89.3% | A498 renal 83% | CCRF-CEM leukemia 90.8% | MOLT-4 leukemia 91%

Nc1ccccc1SC1CC(=O)N(c2cccc3ccccc23)C1=O (stereo unspecified)
inactive: HCT-15 colon 99% | HT29 colon 106% | SNB-75 CNS 76.4% | SNB-19 CNS 96.7% | U251 CNS 97.3% | PC-3 prostate 87.7% | SK-MEL-5 melanoma 96.7% | UACC-62 melanoma 82.6% | LOX IMVI melanoma 97.1% | SK-MEL-28 melanoma 96.3% | SK-MEL-2 melanoma 92.6% | SN12C renal 98.3% | UO-31 renal 68.6% | TK-10 renal 113% | ACHN renal 97.5% | CAKI-1 renal 79.7% | A498 renal 88.8% | MOLT-4 leukemia 83.5%

O=C(CN1CCN(c2cc3c(cc2F)c(=O)c(C(=O)O)cn3C2CC2)CC1)Nc1ccc(Cl)cc1
inactive: HCT-15 colon 83% and 92.3% | HT29 colon 57.9% and 100% | SNB-75 CNS 79.7% | SNB-19 CNS 83.1% and 90.9% | U251 CNS 44.2% and 102% | SK-MEL-5 melanoma 71.1% and 83.5% | UACC-62 melanoma 63.6% and 57.8% | LOX IMVI melanoma 61.1% and 72.4% | SK-MEL-28 melanoma 87.1% and 84% | EKVX NSCLC 93.4% and 92.3% | SN12C renal 90.1% and 90.6% | TK-10 renal 86.1% and 127% | CAKI-1 renal 67.2% and 77.6% | A498 renal 68.6% and 45.8% | CCRF-CEM leukemia 77.4% and 92.6% | MOLT-4 leukemia 96.5% and 92.7%
7.15% (active) and 16% (inactive): UO-31 renal
